Consider six compounds from PubChem BioAssay (NCATS).

The structures appear in SMILES notation. Where “and” joins values, the source holds several entries; their conditions need not be identical. Identical values can stand only once. Records with an inconclusive call do not appear. Calls of active or inactive are those of the source. Unless noted, the call rests on the fitted dose curve; in most records, active means well fitted curve in the direction sought with a large enough effect; inconclusive means small, poorly fitted or top-dose-only effect, or another doubt; inactive means no such curve, though single readings can be large; an effect the other way counts as inactive or inconclusive.

In experiment [1] the target is Estrogen receptor (Homo sapiens) (UniProt P03372). Nature of the experiment: qHTS assay for small molecule antagonists of estrogen receptor alpha signaling (AID 588513; active means well fitted curve in the direction sought with a large enough effect in the signal ratio, with a control signal flat, not every such curve was filed as active; the % refers to the signal ratio; further: potency means the concentration at half of the fitted maximal effect). An outline of the steps: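 Beta-lactamase reporter, antagonist mode, HEK 293 GripTite cells; 0.5nM E2 stimulus, 18 h, 37 C; CCF4 dye 2 h RT; fluorescence. IC50 and efficacy from Hill fits, normalized to E2 and DMSO.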
Chain of Estrogen receptor (Homo sapiens) (P03372 whole entry, looked up): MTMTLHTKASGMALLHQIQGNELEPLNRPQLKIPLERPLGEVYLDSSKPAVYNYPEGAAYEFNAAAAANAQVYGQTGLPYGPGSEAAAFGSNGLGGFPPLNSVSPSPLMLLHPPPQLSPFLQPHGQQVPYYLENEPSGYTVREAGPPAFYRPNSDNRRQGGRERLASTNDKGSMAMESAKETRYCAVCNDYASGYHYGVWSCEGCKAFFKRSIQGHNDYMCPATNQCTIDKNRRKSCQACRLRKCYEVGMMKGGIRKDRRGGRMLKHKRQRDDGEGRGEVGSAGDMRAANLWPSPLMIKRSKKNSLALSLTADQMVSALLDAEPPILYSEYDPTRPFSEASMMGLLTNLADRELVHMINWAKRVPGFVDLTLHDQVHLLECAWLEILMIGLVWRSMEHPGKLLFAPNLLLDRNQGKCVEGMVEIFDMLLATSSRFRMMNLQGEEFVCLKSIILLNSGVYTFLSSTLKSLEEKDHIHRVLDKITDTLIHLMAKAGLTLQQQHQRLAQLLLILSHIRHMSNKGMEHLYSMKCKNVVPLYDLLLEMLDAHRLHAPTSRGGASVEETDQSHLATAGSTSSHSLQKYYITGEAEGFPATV
Background: In qHTS, concentration-response curves come from the screen itself.

For experiment [2] the target is unchanged. Put plainly: qHTS assay for small molecule agonists of estrogen receptor alpha signaling (AID 588514; calls by dose curve;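 further: 0% = vehicle only and 100% = reference agonist; nearly all actives have a fitted effect of over 70% in size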). An outline of the steps: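 ER-alpha-UAS-bla GripTite HEK293 cells, 5000/well in 2% charcoal/dextran-stripped FBS medium, treated with compound titrations 18 h at 37 C. CCF4 beta-lactamase read by fluorescence after 2 h RT; normalised to 20 nM 17-beta-estradiol (100%) and DMSO (0%), Hill fit for EC50 and efficacy.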

Experiment [3] concerns the target Peroxisome proliferator-activated receptor delta (Homo sapiens) (UniProt Q03181). Nature of the experiment: qHTS assay for small molecule agonists of peroxisome proliferator-activated receptor delta signaling (AID 588534; calls by dose curve;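 further: 0% = DMSO basal wells and 100% = positive control agonist at 10 µM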). An outline of the steps: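 Cells carrying a PPAR-delta beta-lactamase reporter were treated with compounds for 18 h at 37 °C in agonist mode. CCF4 fluorescence was read after 2 h; EC50 and efficacy from Hill fits.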

Experiment [4] deals with Peroxisome proliferator-activated receptor gamma (Homo sapiens) (UniProt P37231). Nature of the experiment: qHTS assay for small molecule agonists of peroxisome proliferator-activated receptor gamma signaling (AID 588536; active means well fitted curve in the direction sought with a large enough effect in the signal ratio, with a control signal flat, not every such curve was filed as active; the % refers to the signal ratio;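 further: 0% = DMSO basal wells and 100% = rosiglitazone at 2 µM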). Put shortly:
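Test agents, titrated, stimulated HEK293 UAS-bla cells overnight (16 h, 37 C). Substrate CCF4 was then added for two hours at room temperature before fluorescence reading.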

Experiment [5] can be described thus: qHTS assay for small molecule agonists of retinoid X receptor alpha signaling (AID 588544; calls by dose curve;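 on activation: 0% = DMSO basal wells and 100% = reference agonist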). Particulars: HEK293T RXRa-UAS-bla, beta-lactamase reporter, 18 h; 530 nm emission.
Experiment [6] has as its target Retinoic acid receptor RXR-alpha (Homo sapiens) (UniProt P19793). The description is as above.
In experiment [7] the target is Thyroid hormone receptor beta (Homo sapiens) (UniProt P10828). Put plainly: qHTS assay for small molecule agonists of thyroid hormone receptor beta signaling (AID 588545; calls by dose curve;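 further: 0% = DMSO only and 100% = 10 nM T3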). An outline of the steps:
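Beta-lactamase reporter activity under TR response element control is measured in HEK 293 cells after 18 hrs compound exposure. Signal is ratiometric CCF4 fluorescence, 460/530 nm.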

A short description of experiment [8]: qHTS assay for small molecule antagonists of retinoid X receptor alpha signaling (AID 588546; active means well fitted inhibition curve with a large enough effect in the signal ratio, with a control signal flat, not every such curve was filed as active; the % refers to the signal ratio;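 further: cells stimulated with 9-cis-retinoic acid as agonist; on the % scale 0 is the no-effect control and ±100 the full control effect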). The settings on record: HEK293T RXRa-UAS-bla, beta-lactamase ratio, antagonist mode; measured here: W530 green channel, cytotoxicity proxy. An outline of the steps:
(§1)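 Beta-lactamase reporter inhibition, read as CCF4 fluorescence ratio (ex 405, em 460/530 nm) after 2 h at RT. HEK293T UAS-bla cells, 2500/well, were stimulated with 9-cis-RA at 500 or 100 nM final alongside test compound for 18 h at 37 C.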

Experiment [9] addresses Retinoic acid receptor RXR-alpha (Homo sapiens) (UniProt P19793). The experiment is described as above. The settings on record: HEK293T RXRa-UAS-bla, beta-lactamase ratio, antagonist mode. Put shortly:
as §1

For experiment [10], the target named is Thyroid hormone receptor beta (Homo sapiens) (UniProt P10828). Nature of the experiment: qHTS assay for small molecule antagonists of thyroid hormone receptor beta signaling (AID 588547; active means well fitted inhibition curve with a large enough effect in the signal ratio, with a control signal flat, not every such curve was filed as active; the % refers to the signal ratio;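 further: cells stimulated with 0.4 nM T3 agonist during compound exposure; series mostly up to about 77 µM; on the % scale 0 is the no-effect control and ±100 the full control effect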). Particulars: TR-UAS-bla HEK293, beta-lactamase ratio, antagonist mode, 18 h. Put shortly:
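Inhibition of T3-driven (0.4nM final) beta-lactamase reporter activity was measured over 0.59 nM to 92 uM compound after 18 h at 37 C. The cells were GripTite HEK293 TR-UAS-bla in charcoal/dextran-stripped serum, with CCF4 ratio read-out and IC50 from Hill fits.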

The nature of experiment [11]: qHTS assay for small molecule activators of the p53 signaling pathway (AID 651743; active means well fitted activation curve with a large enough effect in the signal ratio, not every such curve was filed as active; the % refers to the signal ratio; further: potency means the concentration at half of the fitted maximal effect; on activation: series mostly up to about 92 µM; % of control where 0% means no effect). Particulars: HCT-116 p53RE-bla, beta-lactamase FRET ratio, 16 h; activation: stronger effect = higher value. Put shortly: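 Read-out is fluorescence intensity from the LiveBLAzer B/G FRET substrate, added for 2 hours at room temperature after HCT-116 p53RE-bla cells had been incubated with compounds for 16 hours at 37 C.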

A short description of experiment [12]: qHTS assay for environmental chemicals that activate the Aryl hydrocarbon Receptor (AhR) signaling pathway (AID 651777). Further: % of control where 0% means no effect; nearly all actives have a fitted effect of over 15% in size. The settings on record: 1A2-DRE human hepatoma cells, luciferase, 24 h; activation: stronger effect = higher value. An outline of the steps: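 Luminescence (One-Glo, 30 min, room temperature) reports AhR-driven luciferase in stably transfected human hepatoma cells bearing DRE and CYP1A2 promoter. Cells (1,200/well) were treated with compound for 24 hr at 37 C in qHTS format.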

The target of experiment [13] is Peroxisome proliferator-activated receptor alpha (Homo sapiens) (UniProt Q07869). Put plainly: qHTS assay for small molecule agonists of the peroxisome proliferator-activated receptor alpha (PPARalpha) signaling pathway (AID 651778). Further: % of control where 0% means no effect. Particulars: PathHunter PPARalpha complementation, chemiluminescence, 6 h; max response: stronger effect = higher value. Put shortly:
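Chemiluminescence from complemented enzyme reported PPARalpha activation in cells after 6 hr of compound treatment at 37 C. The detection reagent was incubated for 60 min at room temperature, and compounds were scored as agonists.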

Experiment [14] in a line: qHTS assay for small molecule agonists of the antioxidant response element (ARE) signaling pathway measured by Nrf2-dependant transcriptional activity (AID 720636; active means well fitted curve in the direction sought with a large enough effect in the repeat runs; an effect the other way counts as inactive or inconclusive; further: % of control where 0% means no effect). An outline of the steps:
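Nrf2-dependent transcription read as ONE-Glo luciferase signal from ARE-luc HepG2 reporter cells after 16 hr compound treatment at 37 C, 5% CO2, in assay medium with 1% dialyzed FBS.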

Experiment [15] in a line: qHTS assay for small molecule agonists of the antioxidant response element (ARE) signaling pathway measured by Nrf2-dependant transcriptional activity - cell viability counter screen (AID 720653; active means well fitted curve in the direction sought with a large enough effect in the repeat runs; an effect the other way counts as inactive or inconclusive; further: on the % scale 0 is the no-effect control and ±100 the full control effect). The settings on record: ARE-bla HepG2 viability, CellTiter-Glo ATP luminescence, 16 h; max response: stronger effect = lower value. Put shortly:
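Cytotoxicity counter screen: intracellular ATP quantified by CellTiter-Glo luminescence in the same ARE-bla HepG2 plates, after 16 h compound exposure and a 2 h beta-lactamase substrate step.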

A short description of experiment [16]: qHTS assay for cell viability of HEK293 cells (AID 743288). Further: on the % scale 0 is the no-effect control and ±100 the full control effect; nearly all actives have a fitted effect of over 50% in size. The settings on record: ATP luminescence (CellTiter-Glo), 18 h; max response: stronger effect = lower value. Put shortly: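 Environmental chemicals tested in qHTS format against parental HEK293 cells; 18 h treatment, 37 C; read-out ATP luminescence (CellTiter-Glo), 30 min RT development.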
A short description of experiment [17]: qHTS assay for cell viability of the p53RE-bla HCT-116 cell line (AID 743292). Further: nearly all actives have a fitted effect of over 55% in size. Further: potency means the concentration at half of the fitted maximal effect. Put shortly:
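ATP-based luminescent viability (CellTiter-Glo, 30 min RT) after 16 h compound treatment at 37 C of p53RE-bla HCT-116 cells, seeded at 4,000 cells/well and rested 5 h before dosing.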

For experiment [18], the target named is Nuclear receptor subfamily 1 group I member 2 (Rattus norvegicus) (UniProt Q9R1A7). Put plainly: qHTS assay for small molecule activators of the rat pregnane X receptor (rPXR) signaling pathway (AID 651751; call rule not given here; further: 0% is about no effect). The settings on record: rPXR reporter cells, luciferase (One-Glo), 24 h.
Chain of Nuclear receptor subfamily 1 group I member 2 (Rattus norvegicus) (Q9R1A7 whole entry, looked up): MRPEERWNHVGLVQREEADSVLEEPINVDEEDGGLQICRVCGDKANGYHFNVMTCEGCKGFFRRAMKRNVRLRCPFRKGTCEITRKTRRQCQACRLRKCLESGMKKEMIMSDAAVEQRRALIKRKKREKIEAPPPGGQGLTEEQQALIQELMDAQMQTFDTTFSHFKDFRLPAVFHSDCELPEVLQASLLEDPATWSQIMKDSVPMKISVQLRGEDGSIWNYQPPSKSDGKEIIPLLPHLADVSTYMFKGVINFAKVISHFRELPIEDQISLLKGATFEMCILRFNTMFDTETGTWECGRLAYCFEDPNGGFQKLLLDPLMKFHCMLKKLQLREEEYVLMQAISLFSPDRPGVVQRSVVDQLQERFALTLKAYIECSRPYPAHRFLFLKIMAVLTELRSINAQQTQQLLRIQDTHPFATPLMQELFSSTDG
Experiment [19] addresses Peroxisome proliferator-activated receptor gamma (Homo sapiens) (UniProt P37231). Put plainly: qHTS assay for small molecule antagonists of peroxisome proliferator-activated receptor gamma signaling (AID 588537; active means well fitted inhibition curve with a large enough effect in the signal ratio, with a control signal flat, not every such curve was filed as active; the % refers to the signal ratio;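 further: reporter cells co-stimulated with 50 nM rosiglitazone agonist during compound treatment; % of control where 0% means no effect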). Put shortly:
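Antagonist mode, beta-lactamase reporter in HEK293; charcoal/dextran FBS 1%; 3000 cells/well, 37 C 6-6.5 h; cpd titration + rosiglitazone 50 nM final, 16 h 37 C; CCF4, 2 h RT; 460/530 nm; Hill fit → IC50, efficacy.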

Experiment [20] has as its target Vitamin D3 receptor (Homo sapiens) (UniProt P11473). Put plainly: qHTS assay for small molecule antagonists of vitamin D receptor signaling (AID 588541; calls by dose curve;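 further: receptor activated by calcitriol during compound treatment; series mostly up to about 77 µM; on the % scale 0 is the no-effect control and ±100 the full control effect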). Put shortly:
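Antagonist-mode beta-lactamase reporter assay: HEK293T VDR-UAS-bla cells were exposed to titrated compound alongside 1-alpha,25-dihydroxyvitamin D3 at 3 nM final for 16 h. Values were normalized to the 50 nM agonist control and DMSO basal, with IC50 and efficacy from Hill equation fits.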

Chain of Peroxisome proliferator-activated receptor alpha (Homo sapiens) (Q07869 whole entry, looked up): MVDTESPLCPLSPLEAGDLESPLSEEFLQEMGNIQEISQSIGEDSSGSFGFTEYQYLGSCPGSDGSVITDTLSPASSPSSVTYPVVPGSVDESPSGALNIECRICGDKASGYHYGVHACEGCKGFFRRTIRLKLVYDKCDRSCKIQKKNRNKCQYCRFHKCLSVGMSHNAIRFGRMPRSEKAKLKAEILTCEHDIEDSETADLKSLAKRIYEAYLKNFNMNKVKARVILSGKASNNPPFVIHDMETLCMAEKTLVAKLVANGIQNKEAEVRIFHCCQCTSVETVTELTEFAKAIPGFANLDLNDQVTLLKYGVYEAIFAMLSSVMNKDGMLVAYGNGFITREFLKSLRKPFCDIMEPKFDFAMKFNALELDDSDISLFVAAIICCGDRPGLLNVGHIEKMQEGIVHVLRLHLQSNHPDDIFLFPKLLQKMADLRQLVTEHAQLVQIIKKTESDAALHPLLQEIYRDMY
Chain of Peroxisome proliferator-activated receptor delta (Homo sapiens) (Q03181 whole entry, looked up): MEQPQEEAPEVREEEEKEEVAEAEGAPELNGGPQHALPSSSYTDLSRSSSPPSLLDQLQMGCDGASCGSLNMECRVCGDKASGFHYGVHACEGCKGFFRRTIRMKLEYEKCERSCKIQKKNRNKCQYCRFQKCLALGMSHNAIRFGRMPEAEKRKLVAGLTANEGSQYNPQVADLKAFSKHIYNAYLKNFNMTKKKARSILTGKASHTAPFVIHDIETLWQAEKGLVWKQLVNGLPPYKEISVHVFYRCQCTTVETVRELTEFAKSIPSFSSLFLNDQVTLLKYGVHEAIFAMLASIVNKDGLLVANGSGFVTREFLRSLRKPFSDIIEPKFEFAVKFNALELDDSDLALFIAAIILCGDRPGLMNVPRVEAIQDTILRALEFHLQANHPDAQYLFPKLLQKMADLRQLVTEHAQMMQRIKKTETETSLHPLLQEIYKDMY
Chain of Thyroid hormone receptor beta (Homo sapiens) (P10828 whole entry, looked up): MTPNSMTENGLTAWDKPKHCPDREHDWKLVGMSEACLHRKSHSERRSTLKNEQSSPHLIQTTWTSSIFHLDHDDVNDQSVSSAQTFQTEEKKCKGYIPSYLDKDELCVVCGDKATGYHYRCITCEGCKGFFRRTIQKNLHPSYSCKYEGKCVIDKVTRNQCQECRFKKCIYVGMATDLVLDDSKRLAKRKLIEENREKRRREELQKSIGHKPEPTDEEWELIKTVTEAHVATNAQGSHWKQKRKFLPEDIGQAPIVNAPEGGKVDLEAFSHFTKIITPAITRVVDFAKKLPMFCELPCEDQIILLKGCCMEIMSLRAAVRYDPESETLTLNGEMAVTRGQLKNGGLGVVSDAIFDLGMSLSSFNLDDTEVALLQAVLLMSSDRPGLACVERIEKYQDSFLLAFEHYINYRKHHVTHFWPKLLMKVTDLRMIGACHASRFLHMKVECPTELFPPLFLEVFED
Chain of Retinoic acid receptor RXR-alpha (Homo sapiens) (P19793 whole entry, looked up): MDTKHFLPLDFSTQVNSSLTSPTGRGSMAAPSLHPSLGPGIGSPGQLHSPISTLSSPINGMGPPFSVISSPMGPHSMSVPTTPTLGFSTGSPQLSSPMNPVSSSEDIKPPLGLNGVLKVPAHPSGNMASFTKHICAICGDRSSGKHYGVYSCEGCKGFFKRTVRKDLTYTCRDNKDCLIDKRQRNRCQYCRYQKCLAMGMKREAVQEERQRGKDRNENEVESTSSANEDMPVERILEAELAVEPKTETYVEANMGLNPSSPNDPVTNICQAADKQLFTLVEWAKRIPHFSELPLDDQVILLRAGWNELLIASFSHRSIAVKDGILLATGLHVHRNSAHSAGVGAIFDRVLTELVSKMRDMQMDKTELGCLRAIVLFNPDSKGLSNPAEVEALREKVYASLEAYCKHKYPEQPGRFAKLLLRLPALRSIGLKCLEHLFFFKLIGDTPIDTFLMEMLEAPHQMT
Chain of Peroxisome proliferator-activated receptor gamma (Homo sapiens) (P37231 whole entry, looked up): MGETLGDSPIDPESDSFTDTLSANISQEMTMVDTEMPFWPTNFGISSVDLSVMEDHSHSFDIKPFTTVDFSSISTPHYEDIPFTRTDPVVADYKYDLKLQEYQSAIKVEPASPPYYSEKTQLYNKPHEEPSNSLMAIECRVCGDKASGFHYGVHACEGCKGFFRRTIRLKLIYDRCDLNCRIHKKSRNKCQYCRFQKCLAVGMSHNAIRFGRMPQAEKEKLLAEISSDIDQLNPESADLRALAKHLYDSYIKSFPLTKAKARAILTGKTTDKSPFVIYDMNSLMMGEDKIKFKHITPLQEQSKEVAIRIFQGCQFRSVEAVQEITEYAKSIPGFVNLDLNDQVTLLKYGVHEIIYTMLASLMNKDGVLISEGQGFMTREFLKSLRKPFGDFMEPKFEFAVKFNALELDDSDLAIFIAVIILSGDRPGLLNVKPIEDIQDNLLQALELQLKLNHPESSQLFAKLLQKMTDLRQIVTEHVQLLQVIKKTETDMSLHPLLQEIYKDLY
Chain of Vitamin D3 receptor (Homo sapiens) (P11473 whole entry, looked up): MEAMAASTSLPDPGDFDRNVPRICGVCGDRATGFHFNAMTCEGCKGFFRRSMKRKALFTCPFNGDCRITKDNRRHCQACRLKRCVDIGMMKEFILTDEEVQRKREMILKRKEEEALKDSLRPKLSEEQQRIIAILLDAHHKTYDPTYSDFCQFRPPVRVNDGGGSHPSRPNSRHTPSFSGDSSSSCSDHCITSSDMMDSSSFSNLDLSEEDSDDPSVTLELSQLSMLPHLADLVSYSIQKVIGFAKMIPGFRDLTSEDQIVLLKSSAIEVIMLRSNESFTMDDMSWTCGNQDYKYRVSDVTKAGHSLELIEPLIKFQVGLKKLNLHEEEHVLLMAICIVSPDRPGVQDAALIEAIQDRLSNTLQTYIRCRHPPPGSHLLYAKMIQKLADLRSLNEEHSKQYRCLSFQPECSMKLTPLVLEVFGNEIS

`CCCCC(C#N)(Cn1cncn1)c1ccc(Cl)cc1` (stereo unspecified): the Potency entry in experiment [1], in experiment [2], in experiment [4], in [6], in [7] and in [14] was “inactive” in each case. Also, the Potency result in experiment [17] is “inactive”. Moreover, the call in experiment [3] was inactive. Also, the max response was 3.82% in experiment [5]; 7.2% and 4.81% in experiment [8]; 3.27% (inactive) and 4.81% (inactive) in [9]; -2.63% (inactive) and 1.11% (inactive) in [13]; 0.943% (inactive) and -1.27% (inactive) in experiment [15]; -11.8% (inactive) and -12.8% (inactive) in experiment [16]. In [10], the activity change % (negative = inhibition) is 6.16% (inactive) and 3.62% (inactive). Moreover, the activation in experiment [11] was -3.98% (inactive); in experiment [12], -0.211% (inactive).

Turning to `Oc1ccc(C2(c3ccc(O)cc3)c3ccccc3-c3ccccc32)cc1`, the Potency was 15.8 µM [inhibitor] (active) in experiment [1], 39.8 µM (active) in experiment [11] and 31.6 µM (active) in [17]. Besides, the Potency entry in [2] and in [14] was “inactive” throughout. Besides, the compound was classed as inactive in experiment [3]. In addition, the activation in experiment [12] is -0.464% (inactive). The max response was -1.22% (inactive) in [13], -12.4% (inactive) in experiment [15], -3.45% (inactive) in experiment [16] and -3.03% (inactive) in [18].

For `Cc1c(F)c(F)c(COC(=O)C2C(/C=C(\Cl)C(F)(F)F)C2(C)C)c(F)c1F` (stereo unspecified), the Potency entry in [1], in experiment [2], in experiment [19], in [20], in experiment [6] and in experiment [7] was “inactive” each time. Besides, the Potency result in experiment [14] and in experiment [17] was “inactive” each time. Besides, the outcome in experiment [3] was inactive. Further, the max response in experiment [5] was -0.493%; in [8], -8.23%; in experiment [13], -0.765% (inactive); in [15], -20.4% (inactive); in experiment [16], -6.4% (inactive); in experiment [18], -1.61% (inactive). Besides, the activity change % (negative = inhibition) in experiment [10] is 16.3% (inactive). The activation in experiment [11] was -3.48% (inactive).

For the compound `O=P(O)(O)CCCl`, the Potency entry in experiment [1], in experiment [2], in [19], in experiment [20], in experiment [7] and in experiment [14] was “inactive” throughout. For the same compound, the Potency result in experiment [17] is “inactive”. Moreover, the outcome in experiment [3] was inactive. Besides, the max response in experiment [8] was -6.38%; in [9] it was 5.61% (inactive); in [13], 0.775% (inactive) and -1.46% (inactive); in [15], -26.8% (inactive) and 3.51% (inactive); in experiment [16], -9.79% (inactive) and -10.1% (inactive); in experiment [18], -9.16% (inactive) and -4.17% (inactive). The activity change % (negative = inhibition) in experiment [10] was 22.1% (inactive) and 18.2% (inactive). Moreover, the activation in experiment [11] was -3.48% (inactive) and 2.67% (inactive); in experiment [12], -0.0383% (inactive) and -0.0843% (inactive).

`O=C(NC(=O)c1c(F)cccc1F)Nc1ccc(OC(F)(F)C(F)OC(F)(F)F)c(Cl)c1` (stereo unspecified): the Potency result in experiment [1], in experiment [2], in [4], in [20], in [6] and in [14] was “inactive” each time. For the same compound, the Potency entry in experiment [17] is “inactive”. Further, in [3], the call was inactive. For the same compound, the max response is -11.8% in experiment [8]; -13% (inactive) in [9]; 0.139% (inactive) in experiment [13]; -4.81% (inactive) in experiment [15]; -16.7% (inactive) in [16]; 1.96% (inactive) in experiment [18]. In addition, in [10], the activity change % (negative = inhibition) was 12.3% (inactive). In [12], the activation is 1.49% (inactive).

As to `CCOS(=O)(=O)OCC`, the Potency result in experiment [1], in experiment [2], in [4], in experiment [19], in [20] and in experiment [6] was “inactive” throughout. Moreover, the Potency result in experiment [7] and in experiment [17] was “inactive” each time. Besides, the outcome in [3] was inactive. Moreover, the max response in [5] was -16.7%; in experiment [8], -7.24%; in [9], 4.62% (inactive); in experiment [13], -1.06% (inactive); in [15] it was -6.17% (inactive); in experiment [18] it was 3.38% (inactive). For the same compound, the activity change % (negative = inhibition) in [10] was 3.34% (inactive). The results for the activation in [11] and in [12] were -2.08% (inactive) and -0.0167% (inactive), respectively.
